In PubChem BioAssay (EPA / NIEHS):
Active and inactive are the calls of the source. Rule for the calls: active = hit-call score of the fitted dose curve at least 0.9, where 1 is the maximum; inactive = score below 0.9.

Test: APR_HepG2_StressKinase_24hr: Apredica 24-hour HepG2 Assay for Stress Kinase (AID 2282922)
Conditions: HepG2 stress kinase (phospho-c-Jun) imaging, actives raise or lower the signal
Description: APR_HepG2_24hr is a cell-based, multiplexed-readout assay that uses HepG2, a human liver cell line, with measurements taken at 24 hours after chemical dosing in a 384-well plate.APR_HepG2_StressKinase_24hr is one of 10 assay component(s) measured or calculated from the APR_HepG2_24hr assay. It is designed to make measurements of enzyme activity, a form of enzyme reporter, as detected with fluorescence intensity signals by HCS Fluorescent Imaging technology.Data from the assay component APR_HepG2_StressKinase_24hr was analyzed into 1 assay endpoint. This assay endpoint, APR_HepG2_StressKinase_24hr, was analyzed with bidirectional fitting relative to DMSO as the negative control and baseline of activity. Using a type of enzyme reporter, measures of protein for gain or loss-of-signal activity can be used to understand the signaling at the pathway-level as they relate to the gene . Furthermore, this assay endpoint can be referred to as a primary readout, because this assay has produced multiple assay endpoints where this one serves a signaling function. To generalize the intended target to other relatable targets, this assay endpoint is annotated to the cell cycle intended target family, where the subfamily is stress response.
Cells were treated with dimethyl sulfoxide (DMSO) as a solvent control at a final concentration of 0.5% v/v or with compounds in DMSO with a resulting final DMSO concentration of 0.5% v/v. Compound treatment was done at concentrations of 0.39, 0.78, 1.56, 3.12, 6.24, 12.5, 25, 50, 100, and 200 uM in duplicate on each plate. Cells were treated with compounds for 1, 24, or 72 hr. Carbonyl […] m-chloro-phenylhydrazone (CCCP) and taxol were used as positive controls for mitochondrial function and cytoskeletal stability, respectively; DMSO served as the negative control for this experiment. Cells were fixed by the direct addition of 50 uL formaldehyde in Hank's Balanced Salt Solution (HBSS) to a final concentration of 3.7%. After incubation in the fixation medium for 30 min at room temperature (293-298 K), cells were rinsed twice with HBSS and treated with cell permeabilization buffer (16 uL of 0.5% Triton X-100) for 10 min at room temperature (293-298 K) before labeling. For mitochondrial membrane potential and mitochondrial measurements, pre-fixed cells were incubated with 50 uL of MitoTracker Red CMXRos (Invitrogen) at a concentration of 250 nM for 30 min before fixation. In the remaining cases, post-fixed cells were labeled by incubation with a multiplexed mixture of primary antibodies in HBSS for 60 min at room temperature (293-298 K) to detect immunoreactivity of c-Jun (1:500), phospho-histone H3 (1:100), phospho-histone H2A.x (1:200), p53 (1:400), alpha-tubulin (1:200) and Hoechst 33342 (2 ug/mL). Cells were labeled for multiplexed imaging on two separate plates: a) Hoechst 33342, MitoTracker Red, phospho-histone H3, and alpha-tubulin, and b) Hoechst 33342, phospho-histone H2A.x, and c-Jun. A final rinse with HBSS (50 uL) was performed before analysis. The primary and secondary antibodies for the proteins were phospho-histone H3 (rabbit anti-phospho-histone H3 and FITC-donkey anti-rabbit IgG), phospho-histone H2A.x (mouse anti-phospho-histone H2A.x and FITC-donkey anti-mouse IgG), c-Jun (rabbit anti-phospho-c-Jun and Cy3-donkey anti-rabbit IgG), p53 (sheep anti-p53 and Cy5-donkey anti-sheep IgG), alpha-tubulin (mouse anti-alpha-tubulin and Cy5-donkey anti-mouse IgG). These antibodies are available as the CellCiphr HepG2 assay kit (Millipore).Digital images of each well were captured using a Cellomics ArrayScan VTI (Thermo Scientific Cellomics) (0.8 NA objective, 0.63x optical coupler, and XF-93 filter set) at 20x magnification. The images were acquired using the autofocus feature of the ArrayScan instrument, which entails the following steps. First, the camera focuses on channel 1 (Hoechst 33342), where nuclei are identified. Second, a Z offset of 1 um is used for capturing mitochondria (MitoTracker Red). […]

Row | SMILES | outcome | AC50
1 | [N-]=[N+]=[N-] | inactive | 
2 | CCOc1ccc(C(C)(C)COCc2cccc(Oc3ccccc3)c2)cc1 | inactive | 
3 | O=P1(N(CCCl)CCCl)NCCCO1 (stereo not given) | inactive | 
4 | CCC(C)(C)c1ccc(O)cc1 | inactive | 
5 | ClC(Cl)c1ccccc1 | inactive | 
6 | ClC(Cl)(Cl)c1ccccc1 | inactive | 
7 | CCC1(c2ccccc2)C(=O)N=C(O)NC1=O (stereo not given) | inactive | 
8 | COCCOCCO | inactive | 
9 | c1nc[nH]n1 | inactive | 
10 | Nc1cc2c3c(c1)C(c1ccccc1)=N[C@@H](NC(=O)c1cccnc1)C(=O)N3CC2 | inactive | 
11 | CCNc1nc(Cl)nc(NC(C)(C)C)n1 | inactive | 
12 | Nc1ccc2ccccc2c1 | inactive | 
13 | CCOP(=S)(OCC)SCSCC | inactive | 
14 | CCOP(=S)(Oc1ccc([N+](=O)[O-])cc1)c1ccccc1 (stereo not given) | inactive | 
15 | Cc1ccc(O)cc1C | inactive | 
16 | CCOS(=O)(=O)OCC | inactive | 
17 | Cc1ccc([N+](=O)[O-])cc1C | inactive | 
18 | O=C(O)C(Cl)Cl | inactive | 
19 | CCCN(CCC)c1c([N+](=O)[O-])cc(C(C)C)cc1[N+](=O)[O-] | inactive | 
20 | OCC1CO1 (stereo not given) | inactive | 

Row | SMILES | outcome | AC50
21 | Cc1ccc(N)cc1N | inactive | 
22 | ClC1=C(Cl)C2(Cl)C3C(Cl)C(Cl)CC3C1(Cl)C2(Cl)Cl (stereo not given) |  | 96.7 µM (active)
23 | CN(C)C(=O)Cl | inactive | 
24 | c1ccc2c(c1)Nc1ccccc1S2 | inactive | 
25 | O=[N+]([O-])c1ccc(Cl)c(Cl)c1 | inactive | 
26 | O=[N+]([O-])c1ccccc1 | inactive | 
27 | Nc1ccc(Cl)cc1 | inactive | 
28 | CCN(CC)c1ccccc1 | inactive | 
29 | CC(Cc1ccc(OCC(=O)O)cc1)NCC(O)c1csc(C(F)(F)F)n1 (stereo not given) | inactive | 
30 | CCCCc1ccccc1 | inactive | 
31 | c1cc2c3c(cccc3c1)CC2 | inactive | 
32 | CC(C)(C)c1ccc(O)cc1 | inactive | 
33 | CSC(C)(C)C=NO | inactive | 
34 | Cc1cccc(N)c1 | inactive | 
35 | CCCCN(CCCC)SN(C)C(=O)Oc1cccc2c1OC(C)(C)C2 | inactive | 
36 | c1ccc(OP(Oc2ccccc2)Oc2ccccc2)cc1 | inactive | 
37 | CC(C)(C)OOC(C)(C)C | inactive | 
38 | CCOC(=O)c1ccccc1C(=O)OCC | inactive | 
39 | CCCCN(CCCC)N=O | inactive | 
40 | O=P(Oc1ccccc1)(Oc1ccccc1)Oc1ccccc1 | inactive | 
